In PubChem BioAssay one finds z-score and composite z-score data, which are given here for 9 compounds.

Assay [1] can be described thus: resazurin metabolic signal in HepG2 cells – cell-based, resazurin fluorescence, 24 h, PK04 Diversity Set, profiling panel (AID 1172). Also: test concentration not given here. The conditions noted are these: HepG2 viability, higher = more signal. A general note: Resazurin is reduced to fluorescent resorufin, in cell work by metabolically active cells.
A short description of assay [2]: budding yeast growth changes without added modifier – OD600, strain BY4716, 24 h, basal condition, primary screen (AID 1173). The conditions noted are these: S. cerevisiae BY4716 growth, OD600, 24 h; higher = more signal, called active from +8 up or from −8 down.
Assay [3] in a line: viability profiling in MM1S myeloma cells – cell-based, resazurin fluorescence, basal, 24 h, PK04 Diversity Set, profiling panel (AID 1174). Also: test concentration not given here. The conditions noted are these: higher = more signal, called active from +8 up or from −8 down.
Assay [4] addresses Dihydroorotate dehydrogenase (quinone), mitochondrial (Plasmodium falciparum (isolate 3D7)) (UniProt Q08210). Briefly: inhibition of P. falciparum DHODH – biochemical, C-terminal His tag, absorbance 600 nm, primary screen (AID 1175).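 Also: recombinant parasite enzyme with a five histidine tag at its C terminus; test concentration not given here.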 Conditions: PfDHODH enzyme, DCIP absorbance 600 nm; higher = more signal, called active from +8 up or from −8 down.
Assay [5] is described as follows: inhibition of PAO1 biofilm formation – strain PAO1, LB-PBS medium, absorbance 600 nm, primary screen (AID 1176). Also: test concentration not given here. Conditions: P. aeruginosa PAO1 growth/biofilm, A600, 12 h; higher = more signal.
Assay [6] is described as follows: growth modulation of vineyard yeast isolate – strain RM11-1a, OD600, basal, 24 h, primary screen (AID 1177).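 Also: cultures grown under basal conditions with no added stressor; test concentration not given here.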 Conditions: S. cerevisiae RM11-1a growth, OD600, 24 h; higher = more signal, called active from +8 up or from −8 down.
The nature of assay [7]: growth of efflux-deficient E. coli DRC39 – strain DRC39, OD650, 24 h, E. coli filamentation inducers, primary screen (AID 1178).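 Also: growth measured as culture turbidity by optical density at 650 nm; test concentration not given here.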 Conditions: E. coli DRC39 acrAB, higher = more signal, called active from +8 up or from −8 down.
The nature of assay [8]: growth of efflux-deficient E. coli DRC39 – strain DRC39, OD650, 48 h, E. coli filamentation inducers, primary screen (AID 1179).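 Also: screen aims at cell division blockers that make cells filament.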 The conditions noted are these: E. coli DRC39 delta-acrAB growth, higher = more signal, called active from +8 up or from −8 down.
Assay [9] in a line: viability profiling in RPMI8226 myeloma cells – cell-based, resazurin fluorescence, basal, 24 h, PK04 Diversity Set, profiling panel (AID 1180).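 Also: RPMI8826 multiple myeloma cell line at 5000 cells per well; test concentration not given here.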 Conditions: higher = more signal.
In assay [10] the target is E3 ubiquitin-protein ligase XIAP (Homo sapiens) (UniProt P98170). Put plainly: small molecules binding XIAP protein – biophysical, small-molecule microarray, fluorescence 635 nm, primary screen (AID 1181).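 Also: score merges 667 nm emission and signal to noise over triplicate slides.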 The conditions noted are these: higher = more signal.

Activity calls are given as the source filed them. Unless noted, no rule for the calls is given here.

Chain of E3 ubiquitin-protein ligase XIAP (Homo sapiens) (P98170 whole entry, looked up): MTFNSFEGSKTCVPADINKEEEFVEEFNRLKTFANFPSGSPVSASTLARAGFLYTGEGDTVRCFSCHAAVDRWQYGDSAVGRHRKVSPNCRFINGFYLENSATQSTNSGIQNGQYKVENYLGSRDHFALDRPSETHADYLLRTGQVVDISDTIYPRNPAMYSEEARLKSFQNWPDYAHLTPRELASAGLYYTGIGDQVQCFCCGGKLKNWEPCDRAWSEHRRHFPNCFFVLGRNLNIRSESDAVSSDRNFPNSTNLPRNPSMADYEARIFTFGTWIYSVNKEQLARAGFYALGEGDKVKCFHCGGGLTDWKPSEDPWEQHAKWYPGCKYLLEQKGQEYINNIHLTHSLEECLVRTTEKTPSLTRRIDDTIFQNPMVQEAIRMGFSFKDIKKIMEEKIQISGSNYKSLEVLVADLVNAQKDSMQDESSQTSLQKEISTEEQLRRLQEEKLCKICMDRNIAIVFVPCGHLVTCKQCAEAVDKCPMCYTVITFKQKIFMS
Chain of Dihydroorotate dehydrogenase (quinone), mitochondrial (Plasmodium falciparum (isolate 3D7)) (Q08210 whole entry, looked up): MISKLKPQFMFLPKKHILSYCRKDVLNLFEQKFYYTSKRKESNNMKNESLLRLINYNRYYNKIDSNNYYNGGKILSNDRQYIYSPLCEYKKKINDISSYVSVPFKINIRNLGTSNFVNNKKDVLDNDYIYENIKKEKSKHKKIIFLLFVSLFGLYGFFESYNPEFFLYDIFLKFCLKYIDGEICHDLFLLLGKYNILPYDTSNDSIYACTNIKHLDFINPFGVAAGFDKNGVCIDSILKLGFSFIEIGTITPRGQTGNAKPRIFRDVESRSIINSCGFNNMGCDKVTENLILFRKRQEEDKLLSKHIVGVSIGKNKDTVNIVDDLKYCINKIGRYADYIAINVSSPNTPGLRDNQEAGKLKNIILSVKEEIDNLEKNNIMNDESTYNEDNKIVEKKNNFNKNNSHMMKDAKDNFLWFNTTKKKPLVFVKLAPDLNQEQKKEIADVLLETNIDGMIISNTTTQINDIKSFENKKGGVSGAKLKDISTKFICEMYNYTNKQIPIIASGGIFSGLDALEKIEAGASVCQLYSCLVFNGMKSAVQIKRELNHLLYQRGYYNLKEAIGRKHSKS

As for `C=CC[C@]1(C(=O)NCCN2CCOCC2)N=C(c2ccc(OCCCO)cc2)O[C@H]1c1ccccc1CN=[N+]=[N-]`, the z-score is 0.735 in assay [1]; -1.01 (inactive) in assay [2]; 0.33 (inactive) in assay [3]; -1.17 (inactive) in [5]; 0.724 (inactive) in assay [6]; 1.31 (inactive) in assay [7]. Moreover, the figures for the z-score in assay [8] and in [9] were 0.351 (inactive) and 0.485, respectively. The composite z-score in assay [4] is 0.453 (inactive); in assay [10], -0.209.

`Cn1cccc1C(O)C1C=CC2C(=O)NC(=O)C2N1Nc1ccc(Cl)cc1Cl` (stereo not given): the z-score in [1] was -1.75; in assay [2], -3.53 (inactive); in [3] it was -1.86 (inactive); in assay [5], 1.69 (inactive); in assay [6] it was 0.441 (inactive); in assay [7], -1.09 (inactive). Further, the z-score is -1.28 (inactive) in [8] and -1.98 in assay [9]. Further, the composite z-score in [4] was 0.121 (inactive); in assay [10], 0.315.

As to `COC(=O)[C@@]1(Cc2ccc(OC)cc2)[C@H]2c3cc(C(=O)N(C)C)n(Cc4ccc(Cl)c(C(F)(F)F)c4)c3C[C@H]2CN1C(=O)c1ccccc1`, the z-score in assay [1] was -1.21; in [2], 1.86 (inactive); in assay [3], -2.74 (inactive); in assay [5], 0.812 (inactive); in [6], 0.673 (inactive); in [7] it was -0.505 (inactive). Besides, the z-score was -0.0176 (inactive) in assay [8] and -2.7 in [9]. Also, the figures for the composite z-score in [4] and in assay [10] were 0.381 (inactive) and 0.216, respectively.

Consider `COCCOC(=O)N1C(=O)[C@@]2(c3cc(C#CC4=CCCCC4)ccc31)[C@H](c1ccccc1OCCO)N1[C@H](c3ccccc3)[C@H](c3ccccc3)OC(=O)[C@H]1[C@@H]2C(=O)N1CCCCCCC1`, for which the z-score in assay [1] was 0.133; in [2], 1.86 (inactive); in [3], -4.58 (inactive); in assay [5] it was 0.365 (inactive); in assay [6], 2.01 (inactive); in assay [7] it was 0.105 (inactive). Also, the z-score is -1.32 (inactive) in assay [8] and -3.11 in assay [9]. The composite z-score was 0.668 (inactive) in [4] and -0.0663 in assay [10].

Consider `C[C@@H]1NC(=O)[C@@]23C(=O)N[C@@H](Cc4ccccc4)C2[C@H](C)[C@@]2(C)O[C@H]2C3/C=C/C/C=C\CNC(=O)[C@@H]2CCCN2C1=O` (stereo not given in full), for which the z-score in assay [1] is -0.289; in assay [2], -0.963 (inactive); in assay [3], -0.737 (inactive); in assay [5], 1.28 (inactive); in [6] it was -0.142 (inactive); in [7], -0.4 (inactive). In addition, the z-score in assay [8] is -0.188 (inactive); in [9], -0.0461. For the same compound, the figures for the composite z-score in [4] and in [10] were -0.972 (inactive) and -0.102, respectively.

As to `NC(=O)N1C(=O)C2C(C1=O)C1C=C(CCCO)C2C(c2cccs2)N1Cc1cccc(OC(F)(F)F)c1` (stereo not given), the z-score in assay [1] was 0.0214; in assay [2] it was -3.57 (inactive); in assay [3], -0.637 (inactive); in assay [5], -0.223 (inactive); in assay [6] it was 0.199 (inactive); in [7] it was -0.205 (inactive). For the same compound, the results for the z-score in [8] and in assay [9] were -0.692 (inactive) and -0.18, respectively. The composite z-score in assay [4] is -0.376 (inactive); in [10], 0.195.

Turning to `O=C1NC(=O)C2C1C=CC(C(O)c1cccc3ccccc13)N2Nc1ccc(Cl)cc1Cl` (stereo not given), the z-score in assay [1] is -2.01; in assay [2], -4.99 (inactive); in assay [3] it was -1.66 (inactive); in assay [5] it was 0.875 (inactive); in assay [6] it was 0.981 (inactive); in [7], -0.693 (inactive). In addition, the z-score in assay [8] was -0.726 (inactive); in [9], -1.84. In addition, the composite z-score in assay [4] was 0.847 (inactive); in [10], 0.351.

Consider `Cc1ccc(S[C@]2(C(=O)NCC(F)(F)F)CC(=O)N(Cc3ccccc3)[C@@H]2c2ccc(CO)cc2I)cc1`, for which the z-score in [1] is 0.448; in [2] it was -3.93 (inactive); in assay [3], -3.15 (inactive); in assay [5], 0.848 (inactive); in assay [6], -1.55 (inactive); in assay [7], 0.531 (inactive). Also, the z-score in assay [8] is 0.562 (inactive); in assay [9], -2.27. Further, the composite z-score in assay [4] is 0.343 (inactive); in [10], 0.0338.

Take `C=CCN1C(=O)[C@@]2(CCS(=O)(=O)c3ccccc3)N=C(c3ccc(OCCCO)cc3)O[C@H]2c2ccccc21`: the z-score in assay [1] was -0.436; in [2] it was 0.698 (inactive); in [3], -0.427 (inactive); in assay [5] it was 0.563 (inactive); in [6], 1.45 (inactive); in assay [7], -0.0209 (inactive). In addition, the z-score in [8] is 0.242 (inactive); in assay [9], -2.12. Also, the values for the composite z-score in assay [4] and in [10] were -0.218 (inactive) and -0.0421, respectively.
